TDP1 cell noCPT = qHTS for Inhibitors of human tyrosyl-DNA phosphodiesterase 1 (TDP1): qHTS in cells in absence of CPT; Potency, µM (top dose mostly 46.2 µM), inactives show at the top dose activity change, negative = growth inhibition, usual class: inhibitors; 420,000 compounds, 15% hits; DT40 Tdp1-/- hTDP1 cells, no CPT, ATP luminescence, 48 h; further: potency means the concentration at half of the fitted maximal effect; nearly all actives have a fitted effect of over 55% in size
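Seeded 400 DT40-hTDP1 cells/well (vehicle DMSO, no 20 nM CPT); pinned compounds; ≥48 hr at 37 °C; CellTiter-Glo luminescence as viability measure.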
HT1080NT lethal = kills 2HG-producing HT-1080-NT fibrosarcoma cells. HT-1080-NT fibrosarcoma viability, CellTiter-Glo ATP luminescence, 48 h. Potency, µM (highest dose often 46.1 µM), for inactives: at the top dose activity, negative = less viability, hits mostly cytotoxic. 360,000 compounds, 1.6% hits. AID 686970;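 further: NT is the 2HG producing partner of a matched IDH1 knockdown line; potency means the concentration at half of the fitted maximal effect; 0% = DMSO-treated cells and -100% = media-only wells without cells; nearly all actives have a fitted effect of over 55% in size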
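Toxicity toward the 2HG-producing NT line was scored as %Activity, normalised to DMSO and no-cell wells, from CellTiter-Glo luminescence after 48 hours' treatment.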
HT1080 IDH1KD tx = toxicity to HT-1080 IDH1 knockdown cells (counter line) | 360,000 compounds, 2% hits | AID 686971 | Potency, µM (titrated, usually from 46.1 µM), for inactives: at the top dose activity, negative = toxicity, usual class: cytotoxic | HT-1080 IDH1 knockdown viability, ATP luminescence, 48 h;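 further: potency means the concentration at half of the fitted maximal effect; 0% = DMSO wells and -100% = cell-free medium wells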
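Knockdown cells (IDH1KD HT-1080) received compounds 2 h after plating at 750 cells/well and were kept 48 h at 37 °C in 5% FBS RPMI. A CellTiter-Glo luminescence read gave % activity for curve fitting.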
DT40 TDP1 CPT = DT40-hTDP1 cell growth loss with CPT; chicken DT40 Tdp1-/-;hTDP1 cells + 20 nM CPT, ATP luminescence, 48 h; Potency, µM (doses to about 46.2 µM), for the others: at the highest dose activity change, negative = growth inhibition, hits mostly inhibitors; 420,000 compounds, 12% hits; AID 686979; further: potency means the concentration at half of the fitted maximal effect; nearly all actives have a fitted effect of over 55% in size
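Chicken DT40 Tdp1-/- cells complemented with human TDP1, 400 cells/well, exposed to compounds plus 20 nM camptothecin for at least 48 h at 37 C; viability read as ATP content by CellTiter-Glo luminescence.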
IL1B secr inh = inhibitors of inflammasome signaling (IL-1 beta secretion); THP-1 LPS/ATP IL-1B secretion, AlphaLISA, 16 h; hits give low values; activity change, % at 57.5 µM; 360,000 compounds, 4.7% hits; AID 743279; in the data active means activity change below about -50%; inconclusive means mostly about -30% to -49%
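THP-1 cells pretreated 1 hr with compounds (up to 57.5 uM final), then stimulated with LPS (250 ng/mL final) plus ATP (1.25 mM final); secreted IL-1B measured by AlphaLISA after 16 hr, decreased signal indicating inhibition.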
ELG1 repair inh = ELG1-dependent DNA repair inhibition; HEK293T ELG1-luciferase reporter, luminescence, 16 h; DNA damage induced by 5-fluorouridine; Potency, µM (top dose mostly 46.1 µM), for inactives: at the top dose activity change, negative = inhibition, hits mostly inhibitors; 330,000 compounds, 2.3% hits; AID 504467; further: potency means the concentration at half of the fitted maximal effect; nearly all actives have a fitted effect of over 55% in size
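Step one: seed 2,000 cells per well. Step two: pin-transfer compound or DMSO alongside 5-fluorouridine. Step three: incubate 16 hr, 37 °C, 5% CO2. Step four: add ONE-Glo, wait 30 min, read luminescence.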
* marks the source's active call; other numbers are inactive results; [ ] = another dose, or the depositor's remark. Most compounds without a hit are left out; they make up all but 19% or so of the library. Unless noted, the call rests on the fitted dose curve; in most records, active means well fitted curve in the direction sought with a large enough effect; inconclusive means small, poorly fitted or top-dose-only effect, or another doubt; inactive means no such curve, though single readings can be large; an effect the other way counts as inactive or inconclusive. Unless noted, on the % scale 0 is the no-effect control and ±100 the full control effect.

CC1(C(=O)Nc2ccc3c(c2)OCCO3)CN(S(C)(=O)=O)CC(=O)N1CCc1ccccc1 (configuration not stated) was read as TDP1 cell noCPT 6%, HT1080NT lethal -7%, HT1080 IDH1KD tx -9%, DT40 TDP1 CPT 5% and IL1B secr inh -23.
`O=c1cc(-c2ccccc2)oc2ccc(O)cc12` gave TDP1 cell noCPT inconclusive, HT1080NT lethal 7%, HT1080 IDH1KD tx 12%, DT40 TDP1 CPT inconclusive, IL1B secr inh -6 and ELG1 repair inh inconclusive.
COc1ccc(CC(=O)Nc2cccc(-c3ccc4nnc(C)n4n3)c2)cc1OC was read as TDP1 cell noCPT 9.2µM*, HT1080NT lethal -20%, HT1080 IDH1KD tx -17%, DT40 TDP1 CPT -25%, IL1B secr inh inconclusive and ELG1 repair inh inconclusive.
Cc1cc(C(=O)CSc2cccc[n+]2[O-])c(C)n1-c1ccc(OC(F)F)cc1 was read as TDP1 cell noCPT inconclusive, HT1080NT lethal -9%, HT1080 IDH1KD tx -16%, DT40 TDP1 CPT 21µM*, IL1B secr inh 9 and ELG1 repair inh inconclusive.
For Cc1ccccc1-c1nc2c(s1)CCc1onc(-c3ccc(Cl)cc3)c1-2 the results were TDP1 cell noCPT -9%, HT1080NT lethal 14%, HT1080 IDH1KD tx 6%, DT40 TDP1 CPT 18%, IL1B secr inh 6 and ELG1 repair inh 1%.
For CCN1C(=O)C(=CC=CN(C)c2ccccc2)SC1=S the results were TDP1 cell noCPT inconclusive, HT1080NT lethal 10%, HT1080 IDH1KD tx 11%, DT40 TDP1 CPT inconclusive and IL1B secr inh -13.
For COc1cccc(/C=C/C(=O)Nc2ccc3c(c2)OCCO3)c1OC the results were TDP1 cell noCPT inconclusive, HT1080NT lethal -12%, HT1080 IDH1KD tx -13%, DT40 TDP1 CPT 18µM*, IL1B secr inh -78* and ELG1 repair inh inconclusive.
COc1ccccc1NS(=O)(=O)c1ccc(C(=O)N2CCCCCC2)cc1 was read as TDP1 cell noCPT 13µM*, HT1080NT lethal -4%, HT1080 IDH1KD tx 4%, DT40 TDP1 CPT 18µM*, IL1B secr inh 6 and ELG1 repair inh inconclusive.
`COc1ccc(-c2onc(C)c2C)cc1S(=O)(=O)N1CCN(c2ccc(Cl)cc2)CC1` gave TDP1 cell noCPT 8% and DT40 TDP1 CPT 7%.
`CCN(CC(=O)Nc1ccc2c(c1)OCCO2)C(=O)COc1ccc(C(C)=O)cc1` gave TDP1 cell noCPT -3%, HT1080NT lethal 5%, HT1080 IDH1KD tx 9%, DT40 TDP1 CPT 7% and IL1B secr inh 30.
Screening Cc1ccc(C)c(NC(=O)c2cc(C)nc3ccccc23)c1 returned TDP1 cell noCPT inconclusive, HT1080NT lethal 3%, HT1080 IDH1KD tx 4%, DT40 TDP1 CPT -24%, IL1B secr inh 16 and ELG1 repair inh -9%.
`O=C(Nc1ccccc1C(F)(F)F)C1CCCC1` gave TDP1 cell noCPT 4%, HT1080NT lethal 12%, HT1080 IDH1KD tx 5%, DT40 TDP1 CPT 5%, IL1B secr inh 3 and ELG1 repair inh -1%.
C#Cc1cccc(C(=O)NCc2nc(-c3cccc(NC(=O)c4ccccn4)c3)oc2C)c1 was read as TDP1 cell noCPT 23µM* and DT40 TDP1 CPT inconclusive.
COc1ccc(Cc2nc3ccc(C(=O)N4CCCCC4CO)cc3o2)cc1OC (configuration not stated) was read as TDP1 cell noCPT 21µM*, HT1080NT lethal 3%, HT1080 IDH1KD tx -12%, DT40 TDP1 CPT inconclusive and IL1B secr inh 9.
For CCOc1cc(/C=N/NC(=O)CN(CCc2ccccc2)S(=O)(=O)c2ccc(NC(C)=O)cc2)ccc1O the results were TDP1 cell noCPT 18µM*, HT1080NT lethal inconclusive, HT1080 IDH1KD tx -18%, DT40 TDP1 CPT inconclusive, IL1B secr inh inconclusive and ELG1 repair inh 26µM*.
C[C@H](CO)N1C[C@H](C)[C@@H](CN(C)C(=O)Cc2ccccc2)OCCCC[C@H](C)Oc2ccc(NC(=O)NC3CCCCC3)cc2C1=O was read as TDP1 cell noCPT inconclusive, HT1080NT lethal -26%, HT1080 IDH1KD tx -16%, DT40 TDP1 CPT inconclusive and IL1B secr inh -9.
`COC(=O)CCC(=O)NC1CC(C)(C)Cc2c1cnn2-c1ccc(F)cc1` (configuration not stated) gave TDP1 cell noCPT inconclusive, HT1080NT lethal -6%, HT1080 IDH1KD tx -6%, DT40 TDP1 CPT 0.58µM*, IL1B secr inh 26 and ELG1 repair inh -2%.
Cc1cc2oc(=O)cc(-c3ccccc3)c2c(C)c1-c1ccc(O)cc1 was read as TDP1 cell noCPT inconclusive, HT1080NT lethal -10%, HT1080 IDH1KD tx -8%, DT40 TDP1 CPT inconclusive, IL1B secr inh 0 and ELG1 repair inh -9%.
Screening C=C1C(=O)OC2C1C(OC(=O)C(C)=CC)CC(=C)C1C(O)C3OC3(C)C21O (configuration not stated) returned TDP1 cell noCPT 15µM*, HT1080NT lethal -1%, HT1080 IDH1KD tx 15µM*, DT40 TDP1 CPT 15µM* and IL1B secr inh -101*.
CCc1ccc(CN(Cc2ccco2)C(=O)c2ccc(OC)cc2)cc1 was read as TDP1 cell noCPT 23µM* and DT40 TDP1 CPT inconclusive.
Screening O=C1Nc2ccccc2C1=Nc1ccc2[nH]c3ccccc3c2c1 returned TDP1 cell noCPT -5%, HT1080NT lethal 1%, HT1080 IDH1KD tx 8%, DT40 TDP1 CPT inconclusive and IL1B secr inh inconclusive.
For COc1ccc(-c2ccc(C(=O)NCCN(C)C)c3occc23)c(C)c1 the results were TDP1 cell noCPT inconclusive, HT1080NT lethal 29µM*, HT1080 IDH1KD tx 18µM*, DT40 TDP1 CPT inconclusive and IL1B secr inh -9.
For CCC(=O)N1CCN(c2ccc(NC(=S)NC(=O)C(C)C)cc2)CC1 the results were TDP1 cell noCPT 11%, HT1080NT lethal 12%, HT1080 IDH1KD tx 13%, DT40 TDP1 CPT -13%, IL1B secr inh -14 and ELG1 repair inh -5%.
Screening COC(=O)c1ccccc1-c1ccc(C=O)o1 returned TDP1 cell noCPT -5%, HT1080NT lethal 12%, HT1080 IDH1KD tx 12%, DT40 TDP1 CPT -17%, IL1B secr inh 9 and ELG1 repair inh -8%.
`COC(=O)c1ccc(OCC(=O)NCCC2=CCCCC2)c(OC)c1` gave TDP1 cell noCPT 23µM*, HT1080NT lethal -6%, HT1080 IDH1KD tx 9%, DT40 TDP1 CPT inconclusive, IL1B secr inh -27 and ELG1 repair inh inconclusive.

Screening data: PubChem, National Center for Advancing Translational Sciences (NCATS)
